Laboratory results taken from PubChem BioAssay (NCI).
The panel holds about 79,000 compounds, 15% with a hit somewhere; the sample as a whole holds those more often. The source made the active and inactive calls. No stated cut-off is given here; in the data, active means growth inhibition above about 70%; inactive means the rest.

Columns and labels:
[1] = NCI Yeast Anticancer Drug Screen. Data for the rad52 strain (AID 147);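 further: 0% = growth of vehicle-treated control cultures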; conditions: S. cerevisiae rad52 mutant growth inhibition, stronger effect = higher value
Method in brief: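 Inhibition of yeast growth, referenced to vehicle controls, was the measured output for a strain with defective DNA damage repair.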

[2] = NCI Yeast Anticancer Drug Screen. Data for the wt1 strain (AID 149);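 further: 0% = growth of vehicle-treated wt1 cultures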; conditions: S. cerevisiae wt1 strain (SPY 50644) growth inhibition, stronger effect = higher value
Method in brief: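 wt1 yeast, compound-treated; % growth inhibition vs vehicle control.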

[3] = NCI Yeast Anticancer Drug Screen. Data for the rad50EPP+ strain (AID 151);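 further: 0% = growth of vehicle-treated control cultures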; conditions: S. cerevisiae rad50 mutant strain, stronger effect = higher value
Method in brief: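 Genetically defined yeast (rad50EPP+, DNA damage repair alteration) is grown with compound, and inhibition of growth is expressed relative to vehicle-treated controls.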

[4] = NCI Yeast Anticancer Drug Screen. Data for the mgt1 strain (AID 153); conditions: S. cerevisiae mgt1 mutant growth inhibition, stronger effect = higher value
Method in brief: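 In the mgt1 strain, test compounds were added and growth inhibition was determined relative to vehicle-treated controls.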

[5] = NCI Yeast Anticancer Drug Screen. Data for the rad50 strain (AID 155);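 further: 0% = growth of vehicle-only cultures of the same strain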; conditions: S. cerevisiae rad50 strain growth inhibition, stronger effect = higher value
Method in brief: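 Genetically altered yeast (DNA repair pathway); compound treatment; growth inhibition vs vehicle ctrl.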

[6] = NCI Yeast Anticancer Drug Screen. Data for the mec2-1 strain (AID 157); conditions: S. cerevisiae mec2-1 strain, stronger effect = higher value
Method in brief: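 Each compound was tested on mec2-1 yeast, a strain altered in DNA damage repair or cell cycle control. Growth inhibition is reported relative to vehicle.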

[7] = NCI Yeast Anticancer Drug Screen. Data for the sgs1 mgt1 strain (AID 161);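 further: 0% = growth of cultures given vehicle only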; conditions: S. cerevisiae sgs1 mgt1 strain, stronger effect = higher value
Method in brief: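 Mutant yeast exposed to compound; growth scored against vehicle-only wells.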

[8] = NCI Yeast Anticancer Drug Screen. Data for the CLN2oe strain (AID 163);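 further: 0% = growth of vehicle-only control cultures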; conditions: S. cerevisiae CLN2oe strain, stronger effect = higher value
Method in brief: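 First, the altered yeast strain was treated with each compound; second, its growth was measured; finally, inhibition was derived by comparison with vehicle controls.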

[9] = NCI Yeast Anticancer Drug Screen. Data for the cln2 rad14 strain (AID 165);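 further: 0% = growth equal to vehicle treated cultures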; conditions: S. cerevisiae cln2 rad14 strain, stronger effect = higher value
Method in brief: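 Test compounds were added to cln2 rad14 yeast cultures; inhibition of growth was then determined by comparison with vehicle treatment.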

[10] = NCI Yeast Anticancer Drug Screen. Data for the bub3 strain (AID 167); conditions: S. cerevisiae bub3 mutant strain, stronger effect = higher value
Method in brief: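 Yeast carrying a defined mutation is treated with each compound, and growth is compared with that of vehicle-exposed cells to give inhibition.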

[11] = NCI Yeast Anticancer Drug Screen. Data for the wt2 strain (AID 169);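 further: 0% = growth of vehicle-treated yeast cultures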; conditions: S. cerevisiae wt2 strain growth inhibition, stronger effect = higher value
Method in brief: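 The panel's yeast strains carry defined changes in DNA repair or cell cycle genes. Each strain is grown with compound, and growth loss is scored relative to vehicle.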

[12] = NCI Yeast Anticancer Drug Screen. Data for the mlh1 strain (AID 171);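 further: 0% = growth of vehicle-treated control cultures of the same strain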; conditions: S. cerevisiae mlh1 strain growth inhibition, stronger effect = higher value
Method in brief: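 Inhibition values reflect reduced yeast growth in the presence of compound, referenced to vehicle controls, using a strain chosen for its alteration in DNA repair or cell cycle control.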

[13] = NCI Yeast Anticancer Drug Screen. Data for the mlh1 rad18 strain (AID 175); conditions: S. cerevisiae mlh1 rad18 strain growth inhibition, stronger effect = higher value
Method in brief: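 Inhibition values reflect reduced growth of mutant yeast versus vehicle-treated controls following compound exposure; the mutations affect DNA damage repair.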

[14] = NCI Yeast Anticancer Drug Screen. Data for the rad18 strain (AID 177); conditions: S. cerevisiae rad18 mutant growth inhibition, stronger effect = higher value
Method in brief: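 Steps: expose repair-mutant yeast to compound; measure growth; express as inhibition relative to vehicle control.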

[15] = NCI Yeast Anticancer Drug Screen. Data for the rad14 strain (AID 159);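 further: 0% = growth of vehicle-treated control cultures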; conditions: S. cerevisiae rad14 strain growth inhibition, stronger effect = higher value
Method in brief: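 Test compounds were applied to a repair-deficient yeast strain. Its growth was then compared with that of cultures given vehicle alone, and inhibition was expressed relative to those controls.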

[16] = NCI Yeast Anticancer Drug Screen. Data for the sgs1 strain (AID 173);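 further: 0% = growth of vehicle-only control cultures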; conditions: S. cerevisiae sgs1 mutant, stronger effect = higher value
Method in brief: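 Vehicle-treated cultures served as reference for growth inhibition of a yeast strain altered in DNA damage repair or cell cycle control after compound exposure.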

[17] = at 5.0 µM (retest, dose inferred, filed as 0.5)
[18] = at 50.0 µM (retest, dose inferred, filed as 5.0)

Measured: growth inhibition

O=[N+]([O-])c1cccc2nccc(NCCCO)c12
active: [1]; at 100.0 µM 70% | [5]; [18] 79% | [5]; at 100.0 µM 70% | [7]; [18] 85% | [7]; at 50.0 µM 73.8% | [9]; [18] 91% | [13]; [18] 91% | [14]; at 3.7 µM 79% | [14]; at 11.0 µM 88% | [14]; at 33.0 µM 93% | [14]; at 100.0 µM 94%
inactive: [1]; at 1.2 µM 18% | [1]; at 3.7 µM 2% | [1]; at 11.0 µM 11% | [1]; at 33.0 µM 40% | [2]; at 1.2 µM 1% | [2]; at 3.7 µM 0% | [2]; at 11.0 µM 5% | [2]; at 33.0 µM 10% | [2]; at 100.0 µM 16% | [3]; at 1.2 µM 14% | [3]; at 3.7 µM 13% | [3]; at 11.0 µM 20% | [3]; at 33.0 µM 27% | [3]; at 100.0 µM 46% | [4]; at 1.2 µM -24% | [4]; at 3.7 µM -9% | [4]; at 11.0 µM -12% | [4]; at 33.0 µM 5% | [4]; at 100.0 µM 26% | [5]; at 1.2 µM -17% | [5]; at 3.7 µM 3% | [5]; [17] 32% | [5]; at 11.0 µM 11% | [5]; at 33.0 µM 40% | [5]; at 50.0 µM 46.3% | [6]; at 1.2 µM -20% | [6]; at 3.7 µM -12% | [6]; [17] 13% | [6]; at 11.0 µM -3% | [6]; at 33.0 µM 23% | [6]; [18] 52% | [6]; at 50.0 µM 57.7% | [6]; at 100.0 µM 68% | [7]; [17] 51% | [8]; at 1.2 µM 11% | [8]; at 3.7 µM 5% | [8]; at 11.0 µM 4% | [8]; at 33.0 µM 2% | [8]; at 100.0 µM 14% | [9]; [17] 15% | [9]; at 50.0 µM 57.9% | [10]; at 1.2 µM -12% | [10]; at 3.7 µM -13% | [10]; [17] 4% | [10]; at 11.0 µM -14% | [10]; at 33.0 µM -18% | [10]; [18] -43% | [10]; at 50.0 µM 10.1% | [10]; at 100.0 µM -9% | [11]; at 1.2 µM -27% | [11]; at 3.7 µM -26% | [11]; at 11.0 µM -19% | [11]; at 33.0 µM -22% | [11]; at 100.0 µM 6% | [12]; at 1.2 µM -26% | [12]; at 3.7 µM -7% | [12]; at 11.0 µM -3% | [12]; at 33.0 µM 5% | [12]; at 100.0 µM 30% | [13]; [17] 24% | [13]; at 50.0 µM 32.9% | [14]; at 1.2 µM 46%

c1ccc2c(c1)C(=NCCCN1CCCCCC1)c1cccn1-2
inactive: [1]; at 1.2 µM -3% | [1]; at 3.7 µM -5% | [1]; at 11.0 µM -5% | [1]; at 33.0 µM -6% | [2]; at 1.2 µM -2% | [2]; at 3.7 µM -1% | [2]; at 11.0 µM 2% | [2]; at 33.0 µM -1% | [3]; at 1.2 µM -3% | [3]; at 3.7 µM -4% | [3]; at 11.0 µM -4% | [3]; at 33.0 µM 3% | [3]; at 100.0 µM 63% | [5]; at 1.2 µM -3% | [5]; at 3.7 µM -8% | [5]; [17] -3% | [5]; at 11.0 µM -9% | [5]; at 33.0 µM -6% | [5]; [18] -6% | [6]; at 1.2 µM -3% | [6]; at 3.7 µM 1% | [6]; [17] 0% | [6]; at 11.0 µM 4% | [6]; at 33.0 µM 0% | [6]; [18] -3% | [6]; at 50.0 µM 68.2% | [15]; at 1.2 µM -15% | [15]; at 3.7 µM -3% | [15]; at 11.0 µM -2% | [15]; at 33.0 µM 4% | [7]; [17] 2% | [7]; [18] -7% | [8]; at 1.2 µM -10% | [8]; at 3.7 µM -15% | [8]; at 11.0 µM -23% | [8]; at 33.0 µM -18% | [9]; [17] -7% | [9]; [18] -5% | [9]; at 50.0 µM 61.4% | [10]; at 1.2 µM 0% | [10]; at 3.7 µM -4% | [10]; [17] 6% | [10]; at 11.0 µM 0% | [10]; at 33.0 µM 10% | [10]; [18] -3% | [11]; at 1.2 µM -2% | [11]; at 3.7 µM -4% | [11]; at 11.0 µM -2% | [11]; at 33.0 µM -3% | [12]; at 1.2 µM -2% | [12]; at 3.7 µM -2% | [12]; at 11.0 µM 0% | [12]; at 33.0 µM 4% | [16]; at 1.2 µM -4% | [16]; at 3.7 µM -2% | [16]; at 11.0 µM -1% | [16]; at 33.0 µM 4% | [13]; [17] -2% | [13]; [18] -2% | [14]; at 1.2 µM -1% | [14]; at 3.7 µM 1% | [14]; at 11.0 µM 4% | [14]; at 33.0 µM 1%
active: [1]; at 100.0 µM 97% | [2]; at 100.0 µM 93% | [5]; at 50.0 µM 78.2% | [5]; at 100.0 µM 97% | [6]; at 100.0 µM 98% | [15]; at 100.0 µM 98% | [7]; at 50.0 µM 84.5% | [8]; at 100.0 µM 93% | [10]; at 50.0 µM 94.9% | [10]; at 100.0 µM 97% | [11]; at 100.0 µM 96% | [12]; at 100.0 µM 96% | [16]; at 100.0 µM 96% | [13]; at 50.0 µM 89.8% | [14]; at 100.0 µM 98%
